Assay results as given in publication PMC7862700, “An all-to-all approach to the identification of sequence-specific readers for epigenetic DNA modifications on cytosine”.

What was measured:
Assay in all cases: DAPPL (digital affinity profiling via proximity ligation, sequencing); 10 mM Tris-HCl pH 7.5, 50 mM NaCl, 1 mM DTT, 4% glycerol, room temperature, 30 min; GST-TFs on glutathione beads, 16-mer random dsDNA library, 0.1% formaldehyde crosslink after washing; high values mean tight binding
[1] = biological target: T1, FLI1 (Homo sapiens, UniProt Q01543 1-452); conditions: protein: recombinant; tags: N-terminal GST; dsDNA, one strand shown
T1 sequence: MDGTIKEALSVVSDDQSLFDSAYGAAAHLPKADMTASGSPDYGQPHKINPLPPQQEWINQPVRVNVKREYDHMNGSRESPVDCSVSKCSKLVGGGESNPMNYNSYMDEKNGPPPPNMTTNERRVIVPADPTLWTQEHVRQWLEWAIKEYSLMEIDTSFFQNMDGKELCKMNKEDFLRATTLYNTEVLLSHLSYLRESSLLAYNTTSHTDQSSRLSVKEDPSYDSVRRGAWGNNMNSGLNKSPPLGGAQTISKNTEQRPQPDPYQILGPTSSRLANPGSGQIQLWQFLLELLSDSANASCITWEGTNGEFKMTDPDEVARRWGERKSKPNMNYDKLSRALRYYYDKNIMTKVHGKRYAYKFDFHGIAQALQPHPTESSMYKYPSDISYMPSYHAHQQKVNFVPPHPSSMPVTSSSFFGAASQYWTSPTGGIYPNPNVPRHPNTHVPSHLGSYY
Outline: (§1)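 Pools were built from human transcription factors expressed in yeast as GST fusions, captured on glutathione beads and DNA-barcoded, along with a tag-only sample. Incubation with 200 nmole of a 16-mer random double-stranded DNA library lasted 30 min at room temperature in Tris/NaCl/DTT/glycerol buffer, and was followed by washing, 0.1% formaldehyde crosslinking, proximity ligation, PCR amplification and Illumina NextSeq500 sequencing. Binding signal is the quotient of each hexamer's read frequency for a factor and its frequency for the tag-only sample.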

[2] = biological target: T2, ELK1 (Homo sapiens, UniProt P19419 1-428); conditions: protein: recombinant; tags: N-terminal GST; dsDNA, one strand shown
T2 sequence: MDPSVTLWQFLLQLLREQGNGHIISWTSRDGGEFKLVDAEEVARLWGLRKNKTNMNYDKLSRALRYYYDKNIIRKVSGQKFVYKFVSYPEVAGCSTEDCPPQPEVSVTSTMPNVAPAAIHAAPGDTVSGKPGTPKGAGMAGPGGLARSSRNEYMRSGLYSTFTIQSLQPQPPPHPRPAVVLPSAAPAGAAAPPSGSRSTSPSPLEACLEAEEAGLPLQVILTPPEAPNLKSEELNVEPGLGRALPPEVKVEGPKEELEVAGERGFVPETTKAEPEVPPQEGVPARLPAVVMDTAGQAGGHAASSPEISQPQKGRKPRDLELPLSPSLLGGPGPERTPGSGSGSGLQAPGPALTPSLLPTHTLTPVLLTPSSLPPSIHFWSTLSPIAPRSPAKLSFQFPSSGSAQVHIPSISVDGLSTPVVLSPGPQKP
Outline: as §1

[3] = biological target: T3, GABPA (Homo sapiens, UniProt Q06546 1-454); conditions: protein: recombinant; tags: N-terminal GST; dsDNA, one strand shown
T3 sequence: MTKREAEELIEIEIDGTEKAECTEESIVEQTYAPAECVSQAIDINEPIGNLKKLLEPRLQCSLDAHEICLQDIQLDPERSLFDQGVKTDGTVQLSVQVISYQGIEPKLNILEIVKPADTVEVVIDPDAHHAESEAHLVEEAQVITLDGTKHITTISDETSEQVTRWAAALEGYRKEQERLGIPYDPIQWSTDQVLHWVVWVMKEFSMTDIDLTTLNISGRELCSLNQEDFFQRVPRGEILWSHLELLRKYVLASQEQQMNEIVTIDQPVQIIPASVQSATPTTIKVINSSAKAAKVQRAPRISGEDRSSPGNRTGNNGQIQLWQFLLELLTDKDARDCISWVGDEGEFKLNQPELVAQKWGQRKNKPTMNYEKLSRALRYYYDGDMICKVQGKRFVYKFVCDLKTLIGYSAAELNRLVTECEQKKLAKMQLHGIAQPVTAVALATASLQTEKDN
Outline: as §1

[4] = biological target: T4, ERG (Homo sapiens, UniProt P11308 1-479); conditions: protein: recombinant; tags: N-terminal GST; dsDNA, one strand shown
T4 sequence: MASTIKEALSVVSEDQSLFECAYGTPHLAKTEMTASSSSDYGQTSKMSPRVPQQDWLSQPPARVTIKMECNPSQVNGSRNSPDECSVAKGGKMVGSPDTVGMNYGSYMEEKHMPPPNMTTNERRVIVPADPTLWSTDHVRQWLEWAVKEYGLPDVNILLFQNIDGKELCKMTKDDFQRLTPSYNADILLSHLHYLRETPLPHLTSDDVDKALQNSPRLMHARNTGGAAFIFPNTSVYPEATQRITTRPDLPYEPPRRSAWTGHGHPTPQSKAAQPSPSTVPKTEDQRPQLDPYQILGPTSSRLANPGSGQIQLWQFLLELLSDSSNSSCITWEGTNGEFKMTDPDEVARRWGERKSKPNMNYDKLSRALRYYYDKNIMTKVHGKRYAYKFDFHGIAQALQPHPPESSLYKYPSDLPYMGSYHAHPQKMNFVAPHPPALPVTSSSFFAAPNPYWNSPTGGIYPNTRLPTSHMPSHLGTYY
Outline: as §1

[5] = biological target: ELF1 (Homo sapiens, UniProt P32519 1-619); conditions: protein: recombinant; tags: N-terminal GST; dsDNA, one strand shown
ELF1, sequence (P32519 whole entry): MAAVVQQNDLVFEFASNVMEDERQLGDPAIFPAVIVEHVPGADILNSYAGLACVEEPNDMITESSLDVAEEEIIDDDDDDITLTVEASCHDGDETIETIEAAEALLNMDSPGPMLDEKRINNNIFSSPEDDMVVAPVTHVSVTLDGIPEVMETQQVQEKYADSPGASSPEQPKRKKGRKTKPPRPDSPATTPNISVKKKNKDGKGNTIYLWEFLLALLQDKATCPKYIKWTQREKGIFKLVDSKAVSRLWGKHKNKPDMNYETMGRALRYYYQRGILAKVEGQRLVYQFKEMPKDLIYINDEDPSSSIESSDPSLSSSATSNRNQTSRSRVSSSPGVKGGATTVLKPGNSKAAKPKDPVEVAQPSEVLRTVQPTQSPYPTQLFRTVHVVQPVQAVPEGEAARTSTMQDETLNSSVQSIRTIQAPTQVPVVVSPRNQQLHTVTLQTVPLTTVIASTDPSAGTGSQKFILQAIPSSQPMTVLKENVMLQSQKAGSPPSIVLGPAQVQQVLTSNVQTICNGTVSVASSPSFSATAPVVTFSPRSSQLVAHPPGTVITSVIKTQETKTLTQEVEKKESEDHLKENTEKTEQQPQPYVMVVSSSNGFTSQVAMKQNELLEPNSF
Outline: as §1

[6] = biological target: T5, EHF (Homo sapiens, UniProt Q9NZC4 1-300); conditions: protein: recombinant; tags: N-terminal GST; dsDNA, one strand shown
T5 sequence: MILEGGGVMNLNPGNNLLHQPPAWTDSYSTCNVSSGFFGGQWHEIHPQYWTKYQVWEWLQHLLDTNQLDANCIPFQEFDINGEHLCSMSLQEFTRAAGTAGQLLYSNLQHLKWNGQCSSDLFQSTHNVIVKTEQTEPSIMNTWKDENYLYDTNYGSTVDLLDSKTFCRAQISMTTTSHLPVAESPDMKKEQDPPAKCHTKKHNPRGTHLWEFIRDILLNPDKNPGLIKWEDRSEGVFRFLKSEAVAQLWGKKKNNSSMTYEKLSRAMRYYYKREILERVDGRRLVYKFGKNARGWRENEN
Outline: as §1

[7] = biological target: SPI1 (Homo sapiens, UniProt P17947 1-270); conditions: protein: recombinant; tags: N-terminal GST; dsDNA, one strand shown
Outline: as §1

[8] = biological target: SPIB (Homo sapiens, UniProt Q01892 1-262); conditions: protein: recombinant; tags: N-terminal GST; dsDNA, one strand shown
SPIB, sequence (Q01892 whole entry): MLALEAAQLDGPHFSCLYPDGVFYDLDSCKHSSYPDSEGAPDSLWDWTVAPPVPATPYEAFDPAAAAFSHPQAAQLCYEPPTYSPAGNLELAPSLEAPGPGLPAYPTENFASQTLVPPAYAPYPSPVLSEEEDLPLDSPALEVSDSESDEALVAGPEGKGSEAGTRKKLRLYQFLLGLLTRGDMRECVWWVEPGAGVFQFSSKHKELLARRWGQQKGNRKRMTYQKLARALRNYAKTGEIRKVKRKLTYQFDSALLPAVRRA
Outline: as §1

[9] = biological target: T6, ELK3 (Homo sapiens, UniProt P41970 1-407); conditions: protein: recombinant; tags: N-terminal GST; dsDNA, one strand shown
T6 sequence: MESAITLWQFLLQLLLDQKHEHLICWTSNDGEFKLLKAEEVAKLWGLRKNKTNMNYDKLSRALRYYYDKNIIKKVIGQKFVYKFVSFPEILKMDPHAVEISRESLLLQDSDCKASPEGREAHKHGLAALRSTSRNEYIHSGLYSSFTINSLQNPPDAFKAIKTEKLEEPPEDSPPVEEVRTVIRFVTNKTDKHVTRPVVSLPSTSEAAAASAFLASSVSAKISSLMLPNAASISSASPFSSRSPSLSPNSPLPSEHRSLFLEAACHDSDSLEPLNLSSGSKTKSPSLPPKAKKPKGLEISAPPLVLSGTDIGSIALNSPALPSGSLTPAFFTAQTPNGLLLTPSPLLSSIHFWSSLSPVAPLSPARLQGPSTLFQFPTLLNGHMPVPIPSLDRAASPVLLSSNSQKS
Outline: as §1

[10] = biological target: T7, FEV (Homo sapiens, UniProt Q99581 1-238); conditions: protein: recombinant; tags: N-terminal GST; dsDNA, one strand shown
T7 sequence: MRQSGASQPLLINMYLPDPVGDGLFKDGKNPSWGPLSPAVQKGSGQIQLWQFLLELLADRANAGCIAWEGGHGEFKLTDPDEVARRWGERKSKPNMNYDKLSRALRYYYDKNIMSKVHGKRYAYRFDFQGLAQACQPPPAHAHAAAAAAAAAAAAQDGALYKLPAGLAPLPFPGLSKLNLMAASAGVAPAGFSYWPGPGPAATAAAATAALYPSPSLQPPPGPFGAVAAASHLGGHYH
Outline: as §1

[11] = biological target: ETV5 (Homo sapiens, UniProt P41161 1-510); conditions: protein: recombinant; tags: N-terminal GST; dsDNA, one strand shown
ETV5, sequence (P41161 whole entry): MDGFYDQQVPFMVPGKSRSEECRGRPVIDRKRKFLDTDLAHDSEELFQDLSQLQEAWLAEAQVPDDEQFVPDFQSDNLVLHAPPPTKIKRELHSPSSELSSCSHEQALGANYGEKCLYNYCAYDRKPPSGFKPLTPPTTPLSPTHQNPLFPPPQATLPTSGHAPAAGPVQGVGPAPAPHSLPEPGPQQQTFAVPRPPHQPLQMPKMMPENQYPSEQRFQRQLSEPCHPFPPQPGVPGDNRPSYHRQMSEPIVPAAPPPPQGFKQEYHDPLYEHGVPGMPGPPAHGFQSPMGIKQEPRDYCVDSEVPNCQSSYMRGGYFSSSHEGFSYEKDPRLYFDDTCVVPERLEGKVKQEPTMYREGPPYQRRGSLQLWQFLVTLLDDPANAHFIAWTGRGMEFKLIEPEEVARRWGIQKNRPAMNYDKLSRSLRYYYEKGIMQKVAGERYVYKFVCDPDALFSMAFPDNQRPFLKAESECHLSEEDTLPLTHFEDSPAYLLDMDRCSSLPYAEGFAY
Outline: as §1

[12] = biological target: HSF1 (Homo sapiens, UniProt Q00613 1-529); conditions: protein: recombinant; tags: N-terminal GST; chain copies: 3; dsDNA, one strand shown
HSF1, sequence (Q00613 whole entry): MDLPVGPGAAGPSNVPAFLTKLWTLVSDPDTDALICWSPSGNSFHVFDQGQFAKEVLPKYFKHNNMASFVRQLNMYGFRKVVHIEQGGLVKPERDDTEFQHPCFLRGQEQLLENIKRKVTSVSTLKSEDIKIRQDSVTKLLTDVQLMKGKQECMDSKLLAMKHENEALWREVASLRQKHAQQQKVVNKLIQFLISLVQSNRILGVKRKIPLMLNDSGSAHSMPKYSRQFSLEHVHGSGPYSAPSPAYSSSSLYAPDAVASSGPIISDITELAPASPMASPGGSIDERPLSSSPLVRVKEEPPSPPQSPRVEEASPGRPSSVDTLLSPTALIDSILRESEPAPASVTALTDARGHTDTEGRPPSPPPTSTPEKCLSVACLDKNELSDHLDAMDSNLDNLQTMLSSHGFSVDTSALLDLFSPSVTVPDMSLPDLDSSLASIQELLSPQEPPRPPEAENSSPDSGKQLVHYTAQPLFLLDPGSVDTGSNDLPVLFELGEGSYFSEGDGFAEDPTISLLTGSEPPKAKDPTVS
Outline: as §1

[13] = biological target: T8, SPIC (Homo sapiens, UniProt Q8N5J4 1-248); conditions: protein: recombinant; tags: N-terminal GST; dsDNA, one strand shown
T8 sequence: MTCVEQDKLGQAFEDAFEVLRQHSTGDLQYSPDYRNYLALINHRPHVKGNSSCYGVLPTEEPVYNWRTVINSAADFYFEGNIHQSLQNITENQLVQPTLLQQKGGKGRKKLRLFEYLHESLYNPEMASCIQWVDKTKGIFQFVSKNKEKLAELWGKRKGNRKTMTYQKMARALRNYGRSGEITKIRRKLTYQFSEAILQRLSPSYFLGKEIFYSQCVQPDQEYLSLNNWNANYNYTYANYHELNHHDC
Outline: as §1

[14] = biological target: ELF4 (Homo sapiens, UniProt Q99607 1-663); conditions: protein: recombinant; tags: N-terminal GST; dsDNA, one strand shown
ELF4, sequence (Q99607 whole entry): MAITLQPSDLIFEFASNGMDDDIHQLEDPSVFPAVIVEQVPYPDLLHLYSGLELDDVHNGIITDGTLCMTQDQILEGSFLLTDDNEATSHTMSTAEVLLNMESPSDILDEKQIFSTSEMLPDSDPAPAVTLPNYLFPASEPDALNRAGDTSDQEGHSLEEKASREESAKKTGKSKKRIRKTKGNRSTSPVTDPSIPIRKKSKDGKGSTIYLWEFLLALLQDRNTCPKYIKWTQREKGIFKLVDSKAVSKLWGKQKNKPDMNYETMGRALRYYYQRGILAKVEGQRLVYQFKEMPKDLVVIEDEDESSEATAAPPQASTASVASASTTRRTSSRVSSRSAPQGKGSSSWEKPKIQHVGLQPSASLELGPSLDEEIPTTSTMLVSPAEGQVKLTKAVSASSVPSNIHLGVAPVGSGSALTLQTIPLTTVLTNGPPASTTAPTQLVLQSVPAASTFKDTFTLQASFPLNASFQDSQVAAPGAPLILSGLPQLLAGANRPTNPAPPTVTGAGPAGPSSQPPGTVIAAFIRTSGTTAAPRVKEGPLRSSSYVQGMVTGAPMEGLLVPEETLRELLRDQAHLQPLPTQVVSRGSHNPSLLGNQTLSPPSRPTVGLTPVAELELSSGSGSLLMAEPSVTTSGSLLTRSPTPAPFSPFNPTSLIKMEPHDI
Outline: as §1

[15] = biological target: T9, ELK4 (Homo sapiens, UniProt P28324-2 1-405); conditions: protein: recombinant; tags: N-terminal GST; dsDNA, one strand shown
T9 sequence: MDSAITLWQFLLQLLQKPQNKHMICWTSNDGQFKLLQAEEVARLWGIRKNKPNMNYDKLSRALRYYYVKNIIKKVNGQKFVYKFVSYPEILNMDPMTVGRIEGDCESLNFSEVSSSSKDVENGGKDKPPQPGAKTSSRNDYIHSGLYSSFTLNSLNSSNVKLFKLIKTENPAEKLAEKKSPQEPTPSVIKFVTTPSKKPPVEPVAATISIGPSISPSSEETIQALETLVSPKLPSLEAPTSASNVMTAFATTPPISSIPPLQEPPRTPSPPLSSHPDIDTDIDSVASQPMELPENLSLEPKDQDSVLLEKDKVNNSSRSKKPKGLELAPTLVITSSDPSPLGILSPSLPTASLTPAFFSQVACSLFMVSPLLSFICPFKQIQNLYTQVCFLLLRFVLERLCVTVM
Outline: as §1

[16] = biological target: T10, ETV2 (Homo sapiens, UniProt O00321 1-342); conditions: protein: recombinant; tags: N-terminal GST; dsDNA, one strand shown
T10 sequence: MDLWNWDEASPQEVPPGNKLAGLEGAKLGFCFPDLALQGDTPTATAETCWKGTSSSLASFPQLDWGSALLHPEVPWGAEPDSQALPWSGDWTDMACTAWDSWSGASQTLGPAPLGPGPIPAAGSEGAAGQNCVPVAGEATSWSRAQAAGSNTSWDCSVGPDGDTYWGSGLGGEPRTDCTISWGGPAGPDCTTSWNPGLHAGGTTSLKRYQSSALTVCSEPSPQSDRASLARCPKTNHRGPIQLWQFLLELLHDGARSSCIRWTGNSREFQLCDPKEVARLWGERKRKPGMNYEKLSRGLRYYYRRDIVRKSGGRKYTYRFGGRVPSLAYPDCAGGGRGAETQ
Outline: as §1

[17] = biological target: T11, ELF3 (Homo sapiens, UniProt P78545 1-371); conditions: protein: recombinant; tags: N-terminal GST; dsDNA, one strand shown
T11 sequence: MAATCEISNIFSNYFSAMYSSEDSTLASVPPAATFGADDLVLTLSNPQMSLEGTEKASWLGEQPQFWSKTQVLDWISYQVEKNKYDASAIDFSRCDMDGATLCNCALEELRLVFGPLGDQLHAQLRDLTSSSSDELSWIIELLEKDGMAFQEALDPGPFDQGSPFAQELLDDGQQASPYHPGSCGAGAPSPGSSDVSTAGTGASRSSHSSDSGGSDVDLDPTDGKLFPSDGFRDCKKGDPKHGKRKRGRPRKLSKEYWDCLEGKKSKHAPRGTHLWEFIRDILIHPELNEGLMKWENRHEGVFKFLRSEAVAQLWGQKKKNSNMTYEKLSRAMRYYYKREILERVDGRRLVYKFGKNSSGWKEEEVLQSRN
Outline: as §1

[18] = biological target: CRX (Homo sapiens, UniProt O43186 1-299); conditions: protein: recombinant; tags: N-terminal GST; dsDNA, one strand shown
CRX, sequence (O43186 whole entry): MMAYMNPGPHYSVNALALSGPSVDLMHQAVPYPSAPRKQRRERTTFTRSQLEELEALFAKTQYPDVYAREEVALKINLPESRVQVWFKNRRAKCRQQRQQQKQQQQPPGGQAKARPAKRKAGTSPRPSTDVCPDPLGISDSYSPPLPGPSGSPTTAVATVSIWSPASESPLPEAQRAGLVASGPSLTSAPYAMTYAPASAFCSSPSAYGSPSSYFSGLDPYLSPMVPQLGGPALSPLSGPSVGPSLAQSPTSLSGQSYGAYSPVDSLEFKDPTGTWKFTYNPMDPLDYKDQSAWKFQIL
Outline: as §1

[19] = biological target: ETV1 (Homo sapiens, UniProt P50549 1-477); conditions: protein: recombinant; tags: N-terminal GST; dsDNA, one strand shown
ETV1, sequence (P50549 whole entry): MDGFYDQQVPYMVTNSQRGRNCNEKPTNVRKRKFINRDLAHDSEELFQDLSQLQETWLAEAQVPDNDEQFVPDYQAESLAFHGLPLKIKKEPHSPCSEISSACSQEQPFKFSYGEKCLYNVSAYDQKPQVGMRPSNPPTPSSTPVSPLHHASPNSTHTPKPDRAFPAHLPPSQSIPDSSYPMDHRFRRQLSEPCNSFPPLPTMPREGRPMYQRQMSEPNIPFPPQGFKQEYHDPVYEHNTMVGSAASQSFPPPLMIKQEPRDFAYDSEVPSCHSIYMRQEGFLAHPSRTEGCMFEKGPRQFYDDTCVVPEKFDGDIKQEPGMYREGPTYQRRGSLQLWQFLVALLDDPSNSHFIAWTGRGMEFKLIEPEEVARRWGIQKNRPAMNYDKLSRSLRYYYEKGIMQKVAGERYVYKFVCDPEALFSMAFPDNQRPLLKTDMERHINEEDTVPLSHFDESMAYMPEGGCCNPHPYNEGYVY
Outline: as §1

Q: What does the source list for TCCTAC?
A: binding signal [1]: 1.48 fold enrichment (6-mer frequency, TF over GST control); binding signal [2]: 1.46 fold enrichment (6-mer frequency, TF over GST control); binding signal [3]: 1.43 fold enrichment (6-mer frequency, TF over GST control); binding signal [4]: 1.42 fold enrichment (6-mer frequency, TF over GST control); binding signal [5]: 1.31 fold enrichment (6-mer frequency, TF over GST control); binding signal [6]: 1.45 fold enrichment (6-mer frequency, TF over GST control); binding signal [7]: 1.52 fold enrichment (6-mer frequency, TF over GST control); binding signal [8]: 1.65 fold enrichment (6-mer frequency, TF over GST control); binding signal [9]: 1.56 fold enrichment (6-mer frequency, TF over GST control); binding signal [10]: 1.4 fold enrichment (6-mer frequency, TF over GST control); binding signal [11]: 1.51 fold enrichment (6-mer frequency, TF over GST control); binding signal [12]: 1.21 fold enrichment (6-mer frequency, TF over GST control); binding signal [13]: 1.54 fold enrichment (6-mer frequency, TF over GST control); binding signal [14]: 1.41 fold enrichment (6-mer frequency, TF over GST control); binding signal [15]: 1.29 fold enrichment (6-mer frequency, TF over GST control); binding signal [16]: 1.59 fold enrichment (6-mer frequency, TF over GST control); binding signal [17]: 1.16 fold enrichment (6-mer frequency, TF over GST control); binding signal [18]: 1.31 fold enrichment (6-mer frequency, TF over GST control); binding signal [19]: 1.39 fold enrichment (6-mer frequency, TF over GST control)
